The supplement of paper PMC11732987, “Enantioselective OTUD7B fragment discovery through chemoproteomics screening and high-throughput optimisation” (Communications Chemistry, 2025)

Tests used:
Assay in all cases: log2 ratio of Biotin-Ahx-Ub-VS probe labelling (fragment/DMSO); higher = less target engagement (more negative = stronger competition), active = hit call of the paper (q ≤ 0.05, log2 ratio ≤ -1)
Details in all cases: compound concentration: 200 uM; treatment time: 3 h
USP34 = USP34 (UniProt Q70CQ2)
In short: (§1)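 Fragment (200 µM) or vehicle was incubated for 3 h with triplicate HEK293T lysate samples of 495 µg, which were then treated with Biotin-Ahx-Ub-VS at 0.5 µM final for 1 h. Labelled DUBs were enriched on NeutrAvidin, digested with LysC and trypsin, and analysed by diaPASEF LC-MS/MS. Values are average log2 fragment/vehicle ratios from an unpaired t-test on global-median-normalised Spectronaut label-free quantities, using proteins with ≥2 unique peptides.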

USP36 = target: T1, USP36 (UniProt Q9P275)
T1 sequence (whole entry): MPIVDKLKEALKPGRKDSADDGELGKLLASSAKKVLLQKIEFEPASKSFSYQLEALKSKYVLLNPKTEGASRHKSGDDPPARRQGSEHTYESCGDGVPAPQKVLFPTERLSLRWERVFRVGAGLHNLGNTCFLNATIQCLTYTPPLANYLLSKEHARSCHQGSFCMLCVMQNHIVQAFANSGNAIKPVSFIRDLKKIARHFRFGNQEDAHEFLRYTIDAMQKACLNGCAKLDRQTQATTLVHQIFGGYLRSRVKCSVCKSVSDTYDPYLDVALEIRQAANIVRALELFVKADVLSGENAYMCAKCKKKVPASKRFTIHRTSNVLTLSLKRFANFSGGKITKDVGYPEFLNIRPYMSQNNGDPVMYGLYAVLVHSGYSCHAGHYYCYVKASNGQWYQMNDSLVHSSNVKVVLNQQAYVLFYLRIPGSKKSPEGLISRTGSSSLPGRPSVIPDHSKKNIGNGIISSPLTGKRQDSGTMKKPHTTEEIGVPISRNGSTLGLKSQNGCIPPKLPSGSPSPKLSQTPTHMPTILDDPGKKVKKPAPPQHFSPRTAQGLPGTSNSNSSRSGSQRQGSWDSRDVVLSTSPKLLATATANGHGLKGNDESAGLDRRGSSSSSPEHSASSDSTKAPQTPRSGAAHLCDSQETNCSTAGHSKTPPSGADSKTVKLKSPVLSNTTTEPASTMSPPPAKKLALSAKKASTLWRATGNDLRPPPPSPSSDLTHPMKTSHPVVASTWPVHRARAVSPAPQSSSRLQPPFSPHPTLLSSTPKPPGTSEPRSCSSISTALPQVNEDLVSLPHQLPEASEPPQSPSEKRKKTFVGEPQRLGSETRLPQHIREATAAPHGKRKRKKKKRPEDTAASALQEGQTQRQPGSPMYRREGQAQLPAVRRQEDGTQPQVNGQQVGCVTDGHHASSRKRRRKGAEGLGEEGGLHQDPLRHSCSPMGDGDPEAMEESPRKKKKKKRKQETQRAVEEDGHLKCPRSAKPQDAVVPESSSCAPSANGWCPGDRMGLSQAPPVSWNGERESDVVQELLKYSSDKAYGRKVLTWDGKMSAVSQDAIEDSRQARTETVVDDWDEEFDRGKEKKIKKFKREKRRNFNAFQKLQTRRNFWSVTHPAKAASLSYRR
In short: as §1

USP38 = target: T2, USP38 (UniProt Q8NB14)
T2 sequence (whole entry): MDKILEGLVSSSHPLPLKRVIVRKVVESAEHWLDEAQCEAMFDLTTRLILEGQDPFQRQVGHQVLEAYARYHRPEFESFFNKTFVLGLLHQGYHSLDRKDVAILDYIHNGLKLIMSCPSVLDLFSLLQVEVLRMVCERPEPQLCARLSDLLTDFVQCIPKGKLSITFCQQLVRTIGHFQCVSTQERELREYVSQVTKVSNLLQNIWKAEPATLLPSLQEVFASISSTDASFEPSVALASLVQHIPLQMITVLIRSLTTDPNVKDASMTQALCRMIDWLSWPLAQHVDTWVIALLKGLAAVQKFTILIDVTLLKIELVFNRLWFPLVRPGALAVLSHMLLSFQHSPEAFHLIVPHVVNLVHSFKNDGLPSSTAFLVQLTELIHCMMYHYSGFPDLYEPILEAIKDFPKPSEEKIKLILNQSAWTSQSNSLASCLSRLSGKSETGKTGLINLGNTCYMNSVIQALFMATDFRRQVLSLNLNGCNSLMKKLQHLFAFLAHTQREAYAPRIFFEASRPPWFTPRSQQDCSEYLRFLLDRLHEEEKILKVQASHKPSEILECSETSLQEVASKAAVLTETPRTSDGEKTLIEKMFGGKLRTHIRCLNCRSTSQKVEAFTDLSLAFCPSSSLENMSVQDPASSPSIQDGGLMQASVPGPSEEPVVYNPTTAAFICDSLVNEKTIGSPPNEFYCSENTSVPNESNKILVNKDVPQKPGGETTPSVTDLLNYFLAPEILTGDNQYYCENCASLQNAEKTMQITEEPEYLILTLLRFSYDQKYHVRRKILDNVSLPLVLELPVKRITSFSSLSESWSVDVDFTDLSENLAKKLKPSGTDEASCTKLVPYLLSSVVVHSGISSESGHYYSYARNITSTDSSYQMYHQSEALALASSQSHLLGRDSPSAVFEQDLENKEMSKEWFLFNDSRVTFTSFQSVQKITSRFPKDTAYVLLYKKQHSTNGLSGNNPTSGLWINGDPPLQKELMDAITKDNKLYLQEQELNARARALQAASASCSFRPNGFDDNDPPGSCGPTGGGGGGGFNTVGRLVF
In short: as §1

USP39 = target: T3, USP39 (UniProt Q53GS9)
T3 sequence (whole entry): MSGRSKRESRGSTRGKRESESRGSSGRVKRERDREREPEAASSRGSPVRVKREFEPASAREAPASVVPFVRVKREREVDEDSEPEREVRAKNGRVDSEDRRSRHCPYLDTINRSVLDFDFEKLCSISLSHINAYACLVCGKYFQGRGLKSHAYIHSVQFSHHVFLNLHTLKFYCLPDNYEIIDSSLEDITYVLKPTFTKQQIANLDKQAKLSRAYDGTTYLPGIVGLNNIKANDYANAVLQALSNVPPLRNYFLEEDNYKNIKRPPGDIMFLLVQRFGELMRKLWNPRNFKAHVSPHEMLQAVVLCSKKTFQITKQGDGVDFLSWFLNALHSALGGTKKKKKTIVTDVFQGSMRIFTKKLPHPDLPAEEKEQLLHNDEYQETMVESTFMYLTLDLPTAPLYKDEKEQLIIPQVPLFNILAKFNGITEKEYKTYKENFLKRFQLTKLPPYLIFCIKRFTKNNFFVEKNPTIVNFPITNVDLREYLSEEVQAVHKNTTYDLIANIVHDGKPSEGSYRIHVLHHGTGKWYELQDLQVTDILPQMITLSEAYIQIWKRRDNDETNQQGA
In short: as §1

USP4 = target: T4, USP4 (UniProt Q13107)
T4 sequence (whole entry): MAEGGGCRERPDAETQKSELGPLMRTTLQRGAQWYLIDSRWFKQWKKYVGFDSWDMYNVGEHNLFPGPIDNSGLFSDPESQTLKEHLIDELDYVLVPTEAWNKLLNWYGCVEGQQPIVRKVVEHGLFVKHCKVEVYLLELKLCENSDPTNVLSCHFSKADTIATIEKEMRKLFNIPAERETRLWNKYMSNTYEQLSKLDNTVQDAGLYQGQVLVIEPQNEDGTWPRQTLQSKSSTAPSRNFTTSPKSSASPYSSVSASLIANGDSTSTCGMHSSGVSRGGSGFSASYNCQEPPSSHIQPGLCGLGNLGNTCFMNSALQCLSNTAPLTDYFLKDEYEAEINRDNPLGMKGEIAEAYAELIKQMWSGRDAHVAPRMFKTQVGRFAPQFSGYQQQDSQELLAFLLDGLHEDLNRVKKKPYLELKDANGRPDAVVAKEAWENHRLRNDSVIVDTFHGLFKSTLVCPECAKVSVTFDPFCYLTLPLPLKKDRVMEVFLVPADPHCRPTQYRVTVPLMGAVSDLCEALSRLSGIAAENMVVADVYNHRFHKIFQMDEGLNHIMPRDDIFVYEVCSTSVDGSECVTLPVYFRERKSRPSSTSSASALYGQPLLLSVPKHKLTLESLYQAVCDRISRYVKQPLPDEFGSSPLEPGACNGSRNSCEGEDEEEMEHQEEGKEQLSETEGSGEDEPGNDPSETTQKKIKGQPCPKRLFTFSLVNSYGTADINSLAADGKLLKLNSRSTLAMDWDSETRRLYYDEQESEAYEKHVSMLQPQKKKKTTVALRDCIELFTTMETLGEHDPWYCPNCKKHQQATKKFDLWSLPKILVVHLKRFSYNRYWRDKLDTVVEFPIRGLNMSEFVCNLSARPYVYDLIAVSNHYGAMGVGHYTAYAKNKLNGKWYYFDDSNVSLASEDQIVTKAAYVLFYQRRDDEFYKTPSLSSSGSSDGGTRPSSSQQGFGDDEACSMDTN
In short: as §1

Measured: log2 ratio of Biotin-Ahx-Ub-VS probe labelling

USP34, sequence (Q70CQ2 whole entry, the tested form may be a part): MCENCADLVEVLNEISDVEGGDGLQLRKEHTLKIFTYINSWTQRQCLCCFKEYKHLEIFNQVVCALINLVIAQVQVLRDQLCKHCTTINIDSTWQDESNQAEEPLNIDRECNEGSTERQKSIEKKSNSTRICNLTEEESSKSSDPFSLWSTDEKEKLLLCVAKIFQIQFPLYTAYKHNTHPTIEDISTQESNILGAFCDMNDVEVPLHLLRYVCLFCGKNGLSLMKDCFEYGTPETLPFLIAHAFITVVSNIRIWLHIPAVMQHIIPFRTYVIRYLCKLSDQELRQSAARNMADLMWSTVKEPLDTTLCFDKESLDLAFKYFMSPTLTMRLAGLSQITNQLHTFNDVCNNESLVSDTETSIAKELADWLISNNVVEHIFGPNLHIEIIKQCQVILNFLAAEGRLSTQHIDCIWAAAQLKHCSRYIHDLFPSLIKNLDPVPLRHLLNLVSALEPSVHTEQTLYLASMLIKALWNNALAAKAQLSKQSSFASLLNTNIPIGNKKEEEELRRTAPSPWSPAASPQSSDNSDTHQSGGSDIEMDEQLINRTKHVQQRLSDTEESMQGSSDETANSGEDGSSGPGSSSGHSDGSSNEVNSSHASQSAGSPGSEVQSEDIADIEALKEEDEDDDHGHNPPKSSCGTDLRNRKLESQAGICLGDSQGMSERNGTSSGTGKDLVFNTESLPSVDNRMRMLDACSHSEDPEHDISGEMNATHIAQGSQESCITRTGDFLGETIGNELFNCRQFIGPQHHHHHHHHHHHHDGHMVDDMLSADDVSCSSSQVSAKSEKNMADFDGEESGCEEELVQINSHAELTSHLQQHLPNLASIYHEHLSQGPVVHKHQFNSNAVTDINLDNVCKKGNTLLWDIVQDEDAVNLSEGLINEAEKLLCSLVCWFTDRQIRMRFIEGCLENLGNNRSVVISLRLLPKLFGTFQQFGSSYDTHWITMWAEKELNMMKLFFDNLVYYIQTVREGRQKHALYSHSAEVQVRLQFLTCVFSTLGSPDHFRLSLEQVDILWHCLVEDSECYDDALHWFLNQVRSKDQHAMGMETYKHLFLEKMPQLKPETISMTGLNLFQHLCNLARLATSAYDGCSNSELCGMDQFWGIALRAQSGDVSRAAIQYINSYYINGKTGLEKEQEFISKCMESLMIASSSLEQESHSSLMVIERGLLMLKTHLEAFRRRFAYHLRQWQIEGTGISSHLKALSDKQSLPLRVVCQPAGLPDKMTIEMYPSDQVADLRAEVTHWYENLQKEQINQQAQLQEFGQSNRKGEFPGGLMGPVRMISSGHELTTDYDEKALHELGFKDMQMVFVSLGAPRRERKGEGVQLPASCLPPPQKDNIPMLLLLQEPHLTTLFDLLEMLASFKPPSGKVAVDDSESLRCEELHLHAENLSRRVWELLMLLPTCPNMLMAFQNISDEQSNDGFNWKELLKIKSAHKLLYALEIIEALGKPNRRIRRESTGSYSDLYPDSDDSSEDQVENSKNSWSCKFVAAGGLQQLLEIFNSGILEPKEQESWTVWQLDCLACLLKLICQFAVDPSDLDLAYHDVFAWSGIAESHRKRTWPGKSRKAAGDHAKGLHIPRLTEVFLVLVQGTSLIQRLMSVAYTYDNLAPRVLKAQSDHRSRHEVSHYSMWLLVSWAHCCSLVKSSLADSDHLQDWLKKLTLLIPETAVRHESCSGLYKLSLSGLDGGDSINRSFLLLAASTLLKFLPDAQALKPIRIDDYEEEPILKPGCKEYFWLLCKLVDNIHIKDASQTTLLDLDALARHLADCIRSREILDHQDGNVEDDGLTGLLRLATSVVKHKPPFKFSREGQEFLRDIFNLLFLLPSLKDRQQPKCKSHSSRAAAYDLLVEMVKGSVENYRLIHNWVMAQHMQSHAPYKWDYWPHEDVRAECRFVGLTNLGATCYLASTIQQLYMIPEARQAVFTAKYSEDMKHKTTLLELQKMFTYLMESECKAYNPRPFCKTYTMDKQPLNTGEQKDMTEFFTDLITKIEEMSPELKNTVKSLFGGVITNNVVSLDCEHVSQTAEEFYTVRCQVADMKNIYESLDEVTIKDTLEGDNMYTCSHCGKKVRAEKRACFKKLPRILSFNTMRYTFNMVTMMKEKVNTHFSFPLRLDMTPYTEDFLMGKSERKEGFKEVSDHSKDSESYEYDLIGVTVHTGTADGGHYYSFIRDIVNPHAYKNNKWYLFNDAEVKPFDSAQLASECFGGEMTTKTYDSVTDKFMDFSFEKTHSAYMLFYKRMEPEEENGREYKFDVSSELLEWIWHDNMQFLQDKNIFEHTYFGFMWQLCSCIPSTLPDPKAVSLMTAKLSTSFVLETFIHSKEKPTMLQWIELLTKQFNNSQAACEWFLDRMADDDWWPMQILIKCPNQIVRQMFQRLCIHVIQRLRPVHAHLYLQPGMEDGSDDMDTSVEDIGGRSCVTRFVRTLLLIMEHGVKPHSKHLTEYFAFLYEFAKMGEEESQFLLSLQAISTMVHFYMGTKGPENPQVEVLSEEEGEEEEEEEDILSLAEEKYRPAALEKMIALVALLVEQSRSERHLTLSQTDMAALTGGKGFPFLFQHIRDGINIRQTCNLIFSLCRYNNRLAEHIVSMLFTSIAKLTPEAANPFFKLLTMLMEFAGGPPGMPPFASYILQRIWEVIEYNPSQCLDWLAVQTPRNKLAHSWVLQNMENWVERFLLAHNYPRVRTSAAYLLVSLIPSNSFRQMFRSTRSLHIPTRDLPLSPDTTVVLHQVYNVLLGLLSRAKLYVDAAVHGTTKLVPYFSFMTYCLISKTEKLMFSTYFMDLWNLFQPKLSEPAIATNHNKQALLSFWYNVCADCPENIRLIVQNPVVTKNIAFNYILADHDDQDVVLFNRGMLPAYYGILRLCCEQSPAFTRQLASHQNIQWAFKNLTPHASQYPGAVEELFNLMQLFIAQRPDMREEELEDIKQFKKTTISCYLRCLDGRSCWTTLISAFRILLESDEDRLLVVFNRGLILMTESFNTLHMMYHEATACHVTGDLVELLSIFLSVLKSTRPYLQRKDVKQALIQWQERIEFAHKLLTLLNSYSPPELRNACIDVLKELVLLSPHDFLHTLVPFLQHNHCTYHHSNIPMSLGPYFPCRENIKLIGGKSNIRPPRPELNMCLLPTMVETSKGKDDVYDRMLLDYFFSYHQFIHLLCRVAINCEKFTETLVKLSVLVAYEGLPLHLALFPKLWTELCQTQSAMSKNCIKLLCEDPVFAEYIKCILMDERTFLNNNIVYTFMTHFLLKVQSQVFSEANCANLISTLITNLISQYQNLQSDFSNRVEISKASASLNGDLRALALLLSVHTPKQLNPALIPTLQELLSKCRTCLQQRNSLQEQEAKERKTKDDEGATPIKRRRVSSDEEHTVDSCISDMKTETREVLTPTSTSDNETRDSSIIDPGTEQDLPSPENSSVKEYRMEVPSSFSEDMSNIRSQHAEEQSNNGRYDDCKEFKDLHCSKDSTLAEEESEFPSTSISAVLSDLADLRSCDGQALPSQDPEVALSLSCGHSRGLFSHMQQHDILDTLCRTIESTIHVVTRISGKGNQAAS

O=C(CCl)N1CC2(CCOCC2)C1
inactive: USP34 -0.0656 | USP36 -0.243 | USP38 0.103 | USP39 0.364 | USP4 -0.0394
